The results in this text go back to PubChem BioAssay (NCI).

Each structure is given as a SMILES string. Compounds without any hit were thinned out: in the full panel of roughly 83,000, 20% have a hit.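 Cell lines were cultured in 96-well plates, exposed to a single compound concentration, and assessed for percent growth 48 hours later.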 Values without a mark were called inactive. Calls of active or inactive are those of the source. Rule for the calls: active = growth percent below 10; inactive = the rest.

Some test systems named below: NCI-H23 lung; NCI-H226 lung; NCI-H322M lung; HOP-62 NSCLC; NCI-H460 lung; HOP-92 NSCLC; A549/ATCC NSCLC; 786-0 renal; COLO 205 colon; DU-145 prostate; MALME-3M melanoma; MDA-MB-231 breast; RXF 393 renal; SF-268 CNS; SF-295 CNS; SF-539 CNS; UACC-257 melanoma; M14 melanoma; K-562 leukemia.
What all share (assay): NCI-60 one-dose screen, 48 h (100 = growth as untreated, 0 = no growth, -100 = all killed)
Settings in all cases: 10 µM unless noted

As for `CC(=O)[C@@H]1CC[C@]2(C(N)=O)CC[C@]3(C)[C@H](CC[C@@H]4[C@@]5(C)CCCNC(C)(C)[C@@H]5CC[C@]43C)[C@@H]12`, the growth was 93.7% with NCI-H23 lung; 99.6% in the experiment on NCI-H226 lung; 96.3% in the experiment on NCI-H322M lung; 98.3% in the experiment with HOP-62 NSCLC; 86.2% in the experiment on NCI-H460 lung; 81.7% in the experiment on HOP-92 NSCLC. For the same compound, the growth in the experiment with A549/ATCC NSCLC was 83.3%; with 786-0 renal, 88.9%; with COLO 205 colon it was 86.6%; in the experiment with DU-145 prostate, 91.6%; with MALME-3M melanoma, 90%; with MDA-MB-231 breast, 106%. For the same compound, the growth in the experiment with RXF 393 renal was 69.5%; in the experiment with SF-268 CNS, 80.2%; in the experiment on SF-295 CNS it was 86.6%; with SF-539 CNS, 90.1%; in the experiment on UACC-257 melanoma it was 94.4%; with M14 melanoma, 77.5%.

`O=S(=O)(NCCNc1nccc(-c2c(-c3cccc(O)c3)nc3occn23)n1)c1ccc(Cl)cc1`: the growth in the experiment with NCI-H23 lung was 103%; in the experiment on NCI-H226 lung it was 109%; with NCI-H322M lung it was 112%; with HOP-62 NSCLC, 120%; with NCI-H460 lung, 102%; in the experiment with HOP-92 NSCLC, 115%. Further, the growth in the experiment with A549/ATCC NSCLC is 101%; in the experiment with 786-0 renal, 109%; in the experiment on COLO 205 colon, 32.7%; with DU-145 prostate, 111%; with K-562 leukemia it was 87.8%; with MALME-3M melanoma it was -4.98% (active). Besides, the growth in the experiment on MDA-MB-231 breast was 86.2%; in the experiment with RXF 393 renal, 107%; in the experiment with SF-268 CNS, 103%; with SF-295 CNS, 114%; in the experiment with SF-539 CNS it was 121%; in the experiment on UACC-257 melanoma, 46.9%. Also, in the experiment with M14 melanoma, the growth is 35.1%.

For `Cn1c(-c2c(N)n(CCCN3CCOCC3)c3nc(C#N)c(C#N)nc23)nc2ccccc21`, the growth in the experiment with NCI-H23 lung was 93.2%; with NCI-H226 lung, 89.7%; in the experiment with NCI-H322M lung, 78.1%; with HOP-62 NSCLC it was 76.4%; in the experiment on NCI-H460 lung, 106%; in the experiment on HOP-92 NSCLC, -6.11% (active). In addition, the growth in the experiment with A549/ATCC NSCLC was 86.8%; in the experiment on 786-0 renal, 23.3%; with DU-145 prostate, 75.3%; with MALME-3M melanoma, 48.4%; with MDA-MB-231 breast, 43.4%; in the experiment with RXF 393 renal it was 51.2%. Besides, the growth with SF-268 CNS is 76.2%; in the experiment with SF-295 CNS, 110%; with SF-539 CNS, 19.3%; in the experiment on UACC-257 melanoma, 67.8%; in the experiment with M14 melanoma, 74.2%.

As to `Cc1nn(-c2ccccc2)c(Cl)c1/C=C/C(=O)c1ccc(F)cc1`, the growth in the experiment with NCI-H23 lung is 94.6%; in the experiment on NCI-H226 lung, 85.8%; in the experiment on NCI-H322M lung it was 91.2%; in the experiment with HOP-62 NSCLC, 89.5%; in the experiment with NCI-H460 lung, 98%; in the experiment with HOP-92 NSCLC it was 88.1%. The growth in the experiment with A549/ATCC NSCLC was 83.8%; in the experiment on 786-0 renal it was 12.6%; with COLO 205 colon, 105%; in the experiment with DU-145 prostate it was 104%; in the experiment with MALME-3M melanoma it was 93.2%; in the experiment on MDA-MB-231 breast it was 97.9%. The growth with RXF 393 renal is 80.8%; in the experiment on SF-268 CNS, 96.8%; with SF-295 CNS it was 91.2%; in the experiment with SF-539 CNS it was 89.9%; with UACC-257 melanoma it was 88.9%; in the experiment with M14 melanoma, 80.6%.

Turning to `CC1(C)CC[C@]23CC[C@]4(C)[C@H](CC[C@@H]5[C@@]6(C)CCCNC(C)(C)[C@@H]6CC[C@]54C)[C@H]2[C@H]1OC3`, the growth in the experiment on NCI-H23 lung is 41.2%; with NCI-H226 lung, 34.8%; with NCI-H322M lung, -21.4% (active); with HOP-62 NSCLC it was 27.7%; in the experiment with NCI-H460 lung, -60.6% (active); with HOP-92 NSCLC, -37.2% (active). For the same compound, the growth was -45.6% (active) in the experiment with A549/ATCC NSCLC; -96.2% (active) in the experiment with 786-0 renal; -68.2% (active) in the experiment with COLO 205 colon; -8.9% (active) in the experiment on DU-145 prostate; -39.7% (active) with K-562 leukemia; -63.4% (active) with MALME-3M melanoma. In addition, the growth with MDA-MB-231 breast was -62.8% (active); in the experiment with RXF 393 renal it was -65.3% (active); with SF-268 CNS, 38.2%; in the experiment with SF-295 CNS, -65% (active); in the experiment with SF-539 CNS, 38.7%; with UACC-257 melanoma, 45.1%. Also, in the experiment on M14 melanoma, the growth was -77.2% (active).

Take `Clc1ccc(-c2ccc(CNCC3CCNCC3)o2)c(-c2ccccc2)c1`: the growth in the experiment on NCI-H23 lung is -39.8% (active); in the experiment with NCI-H226 lung, -12.1% (active); in the experiment with NCI-H322M lung, -25.7% (active); in the experiment on HOP-62 NSCLC, -78.3% (active); in the experiment with NCI-H460 lung it was -86.7% (active); in the experiment with HOP-92 NSCLC, -39.3% (active). The growth in the experiment on A549/ATCC NSCLC was -79.5% (active); in the experiment on 786-0 renal, -90.2% (active); in the experiment with COLO 205 colon it was -76.3% (active); in the experiment on DU-145 prostate, -94.2% (active); with MALME-3M melanoma it was -85.4% (active); in the experiment with MDA-MB-231 breast, -86.5% (active). For the same compound, the growth in the experiment with RXF 393 renal was -88.2% (active); with SF-268 CNS, -82% (active); in the experiment on SF-295 CNS it was -86.1% (active); with SF-539 CNS, -90.3% (active); in the experiment on UACC-257 melanoma it was -75.3% (active); in the experiment on M14 melanoma it was -83.3% (active).

With `CCN(CC)CC[n+]1cc2cc(OC)c(OC)cc2c2ccc3cc4c(cc3c21)OCO4`, the growth in the experiment on NCI-H23 lung was 3.47% (active); with NCI-H226 lung, 29.7%; in the experiment on NCI-H322M lung, -15.9% (active); in the experiment with HOP-62 NSCLC, -4.95% (active); in the experiment with NCI-H460 lung, -65.7% (active); in the experiment on HOP-92 NSCLC, 14.7%. The growth in the experiment on A549/ATCC NSCLC is -41.2% (active); in the experiment on 786-0 renal, 3.36% (active); in the experiment on COLO 205 colon, 13.9%; with DU-145 prostate it was 1.33% (active); in the experiment on K-562 leukemia it was 2.65% (active); in the experiment with MALME-3M melanoma it was -2.49% (active). Further, the growth in the experiment with MDA-MB-231 breast is -19.5% (active); in the experiment on RXF 393 renal, -39.1% (active); in the experiment with SF-268 CNS it was -16% (active); in the experiment with SF-295 CNS, -2.66% (active); with SF-539 CNS it was -14.7% (active); in the experiment with UACC-257 melanoma, 18%. In the experiment on M14 melanoma, the growth is -54.2% (active).

On to `O=S(=O)(NCCCNc1nccc(-c2c(-c3cccc(F)c3)nc3sccn23)n1)c1cccc(F)c1`, for which the growth in the experiment on NCI-H23 lung is 38.8%; in the experiment with NCI-H226 lung, 23.2%; in the experiment with NCI-H322M lung, 79.9%; with HOP-62 NSCLC, 61.3%; in the experiment on NCI-H460 lung it was 58.3%; in the experiment on HOP-92 NSCLC, 74.8%. In addition, the growth was 49.3% in the experiment on A549/ATCC NSCLC; 66.3% in the experiment on 786-0 renal; 23.4% in the experiment on COLO 205 colon; 55.5% with DU-145 prostate; 20.1% with K-562 leukemia; 63.2% with MALME-3M melanoma. For the same compound, the growth was 75.9% in the experiment with MDA-MB-231 breast; 78.8% in the experiment with RXF 393 renal; 55.6% in the experiment on SF-268 CNS; 51.1% in the experiment with SF-295 CNS; 86.4% in the experiment on SF-539 CNS; 50.8% in the experiment on UACC-257 melanoma. The growth with M14 melanoma is 28.6%.
